Screens deposited in PubChem by The Scripps Research Institute Molecular Screening Center.
OPRM1-OPRD1 ag: agonists of OPRM1-OPRD1 heterodimerization, primary screen, cell-based, luminescence | Mu-type opioid receptor (Homo sapiens) + Delta-type opioid receptor (Homo sapiens), … | cells | activation, % at 9.3 µM | hit rate 0.3% among 340,000 | AID 504326, 2011; in the data active = activation above about 18%
Target sequence (P35372 whole entry, looked up): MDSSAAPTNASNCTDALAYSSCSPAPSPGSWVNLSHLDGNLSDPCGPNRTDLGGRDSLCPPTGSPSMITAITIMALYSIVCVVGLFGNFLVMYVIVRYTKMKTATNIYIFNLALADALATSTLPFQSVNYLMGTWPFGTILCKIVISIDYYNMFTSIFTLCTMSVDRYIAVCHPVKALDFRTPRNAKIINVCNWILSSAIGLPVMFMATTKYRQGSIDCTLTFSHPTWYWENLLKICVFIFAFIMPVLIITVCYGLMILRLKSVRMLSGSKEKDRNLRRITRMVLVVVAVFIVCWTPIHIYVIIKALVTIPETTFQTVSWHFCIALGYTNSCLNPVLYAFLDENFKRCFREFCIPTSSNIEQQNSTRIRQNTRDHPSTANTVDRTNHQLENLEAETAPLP
Target sequence (P41143 whole entry, looked up): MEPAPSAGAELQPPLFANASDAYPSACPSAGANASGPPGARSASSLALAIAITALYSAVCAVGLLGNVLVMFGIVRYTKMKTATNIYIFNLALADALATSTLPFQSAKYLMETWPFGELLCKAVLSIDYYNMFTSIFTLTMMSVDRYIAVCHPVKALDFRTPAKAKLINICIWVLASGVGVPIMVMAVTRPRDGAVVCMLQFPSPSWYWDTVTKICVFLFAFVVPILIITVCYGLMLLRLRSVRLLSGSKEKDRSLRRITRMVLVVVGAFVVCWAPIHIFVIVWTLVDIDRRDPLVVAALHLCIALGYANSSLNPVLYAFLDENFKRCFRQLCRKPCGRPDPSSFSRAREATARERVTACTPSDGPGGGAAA
MsrA inh: bovine MsrA enzyme inhibitors, primary screen, biochemical, absorbance, HTS | AID 651718, 2012 | Methionine sulfoxide reductase A (Bos taurus) | inhibition, % at 15.5 µM | hit rate 0.75% among 360,000 | purified bovine MsrA, absorbance read-out; in the data active = inhibition above about 4.5%
OPRM1-OPRD1 inv: inverse agonists of MOR-DOR heterodimerization, primary screen, cell-based, luminescence; cell-based MOR-DOR heterodimer luminescence, inverse agonism; Mu-type opioid receptor (Homo sapiens) + Delta-type opioid receptor (Homo sapiens), …; hit rate 0.21% among 340,000; inhibition, % at 9.3 µM; in the data active = inhibition above about 22%, passing the limit was not always enough
MsrA act: bovine MsrA enzyme activators, primary screen, biochemical, absorbance, HTS; Methionine sulfoxide reductase A (Bos taurus); purified bovine MsrA, absorbance read-out; activation, % at 10.6 µM; hit rate 0.3% among 360,000; AID 602163, 2012; in the data active = activation above about 7.5%
HTR5A inv ctr: HTR5A inverse agonists in luminescence cell assay, primary screen, counter-screen for OPRM1-OPRD1 heterodimer inverse agonist project, full-deck HTS. HTR5A cell line, inverse agonism. inhibition, % at 9.3 µM. hit rate 0.083% among 340,000. AID 504634, 2011; in the data active = inhibition mostly above about 23%, no sharp cut-off; inactive = mostly below about 18%
HTR5A ag: HTR5A agonists in luminescence cell assay, primary screen, counter-screen for OPRM1-OPRD1 heterodimer agonist project, full-deck HTS; 5-hydroxytryptamine receptor 5A (Homo sapiens), P47898; cell-based; activation, % at 9.3 µM; hit rate 0.61% among 340,000; AID 504692, 2011; in the data active = activation mostly above about 9.5%, no sharp cut-off; inactive = mostly below about 7.6%
MsrA activ conf: bovine MsrA activators, retest, confirmation, biochemical, absorbance, HTS; shares compounds with MsrA act; purified bovine MsrA, absorbance read-out; activation, % at 10.6 µM; hit rate 12% among 1,000; AID 602270, 2012; in the data active = activation above about 4%;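 also: enzyme coupled to thioredoxin and thioredoxin reductase with NADPH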
Numbers stand for hits; - = inactive; . = not tested or not shown; ! = a repeat was not active. Shown are actives, neighbours in structure and some others; about 1.9% of the full set was active somewhere.

SMILES	OPRM1-OPRD1 ag	MsrA inh	OPRM1-OPRD1 inv	MsrA act	HTR5A inv ctr	HTR5A ag	MsrA activ conf
COC(=O)c1cc2c(c3c4cc(C)ccc4n(S(=O)(=O)c4cccc(C)c4)c13)C(=O)N(Cc1ccccc1OC)C2	.	-	.	.	.	.	.
CC(=C/c1ccccc1)/C=N/NC(=O)c1cccs1	.	-	.	15.9	.	.	-
O=[N+]([O-])c1cc(Br)c(O)c(C=Nc2ccc(N3CCOCC3)cc2)c1	-	-	-	10.3	-	-	7.8
Fc1ccc(NC(=S)NC2CCN(Cc3ccccc3)CC2)cc1	-	-	-	-	-	-	.
O=C(N[C@H](C(=O)N1CCC[C@H]1C(=O)NCc1ccccc1)c1ccccc1)c1ccccc1	.	-	.	.	.	.	.
COc1ccc2nc(-c3ccc(N)cc3)[nH]c2c1	-	-	-	-	-	-	.
CCCCCCCC[n+]1cccc(C(=O)N(CC)CC)c1	-	-	-	17.6	-	-	-
Cc1ccc(C(=O)OCC(=O)NC2CCCCC2)cc1S(=O)(=O)N1CCCCC1	-	-	-	8.4	-	-	-
CCOc1ccc(NC(C(=O)Nc2cccc(C(C)=O)c2)c2ccccc2)cc1 (stereo not given)	-	-	-	9.5	-	-	10
CC(C)c1nc(NCC2CCCO2)c(C#N)c2c1COC(C)(C)C2 (stereo not given)	-	-	-	10.0	-	-	-
NC(=O)c1c(NC(=O)CSc2nnc(Cc3ccccc3)n2Cc2ccco2)sc2c1CCC2	-	-	-	-	-	-	.
C1CCc2nc3c(nc2C1)CCCC3	-	-	-	17.4	-	-	-
CC(=O)N1CCOC12CCN(Cc1ccccc1)CC2	.	-	.	8.2	.	.	-
C/C(CC(=O)NC12CC3CC(CC(C3)C1)C2)=N\NC(=O)c1cnccn1	-	-	-	14	-	-	-
Cc1sc(NC(=O)CCS(=O)(=O)c2ccccc2)c(C#N)c1C	-	-	-	-	-	-	.
Cc1cc(C#N)c(C)n1-c1cc(C(F)(F)F)ccc1N1CCOCC1	-	-	-	8.6	-	-	-
CC(C)C(=O)Nc1cc(C(F)(F)F)ccc1N1CCOCC1	-	-	-	-	-	-	.
O=C(NCc1nnnn1-c1ccc(F)cc1)C1CC(=O)N(c2ccc(F)cc2)C1 (stereo not given)	-	-	-	-	-	-	.
C[C@H](O)[C@@H]1C(=O)N2CCc3c([nH]c4c(-c5ccccc5)cccc34)[C@@H]2C[C@@H]1N(C)C(=O)OCc1ccccc1	.	-	.	.	.	.	.
COC(=O)[C@]12C[C@H](CC(=O)N3CCSCC3)C(=O)N(Cc3ccccc3)C1=C[C@H](C1CCCC1)O[C@@H]2C	.	-	.	.	.	.	.
O=CNc1c(Br)cc2c(c1Br)Cc1cc(Br)ccc1-2	-	-	-	-	-	-	.
Cn1c(=O)n(CC(=O)O)c(=O)c2c1nc1n2CCS1	-	-	-	8.5!	-	-	-
CN(C(=O)c1ccc(NC(=O)Cc2cccc(NC(=O)C3CCCN(C(=O)C4CC4)C3)c2)cc1)C1CCCC1 (stereo not given)	-	-	-	8.3	-	-	-
COc1ccccc1CNC(=O)CCCn1nc(C)c2c(C)n(-c3ccccc3)nc2c1=O	-	-	-	11.7	-	-	-
CCOC(=O)c1cc2nc(OCC)nc(OCC)c2[nH]1	-	-	-	8.7	-	-	-
SMILES	OPRM1-OPRD1 ag	MsrA inh	OPRM1-OPRD1 inv	MsrA act	HTR5A inv ctr	HTR5A ag	MsrA activ conf
C/C(N)=C(/C#N)C(=O)COC(=O)c1ccccc1C(=O)c1ccc(C)cc1	-	-	-	8.6	-	-	-
O=C(COC(=O)c1c[nH]c2ccccc12)NC1CCCC1	-	-	-	21.6	-	-	-
OCCCn1c(-c2ccccc2)nc(=S)c2c1CCCC2	-	-	-	-	-	-	.
C[C@@H]1CN([C@@H](C)CO)C(=O)CCCn2cc(nn2)CO[C@H]1CN(C)C(=O)Nc1ccc(-c2cccs2)cc1	.	-	.	.	.	.	.
COCCn1c(=O)[nH]c(=O)c2c1nc(-c1ccc(-c3ccc(Cl)cc3[N+](=O)[O-])o1)n2Cc1ccccc1	-	-	-	-	-	-	.
Oc1cccc2oc(=S)[nH]c12	-	-	-	12	-	-	-
Cn1c(=O)c2c(nc(NCCCO)n2Cc2cccc(C(F)(F)F)c2)n(C)c1=O	-	-	-	8.3	-	-	-
Cc1ccc(-n2nnnc2CNC(=O)C2CC(=O)N(c3ccc(F)cc3)C2)cc1C (stereo not given)	-	-	-	7.7	-	-	-
Cc1ccc(C2/C(=C(\O)c3c(C)nc4c(C)cccn34)C(=O)C(=O)N2CCN(C)C)o1 (stereo not given)	-	-	-	-	-	-	.
COc1ccc(OC)c(CNS(=O)(=O)c2ccccc2Br)c1	.	-	.	.	.	.	.
CCOC(=O)c1c(NC(=O)CCC(=O)O)sc2c1CCCCC2	-	-	-	-	-	-	.
O=C(N[C@H]1CC[C@H](CCNS(=O)(=O)c2ccc(Cl)cc2)O[C@@H]1CO)c1cccc(F)c1	.	-	.	.	.	.	.
Cc1cc(C)n(CC(=O)N2CCc3ccccc32)c(=O)c1C#N	-	-	-	-	-	-	.
O=c1[nH]c(-c2ccccc2)cs1	-	-	-	-	-	-	.
COC(=O)c1sccc1NC(=O)CN1CCN(c2ccc(F)cc2)CC1	-	-	-	9.1	-	-	-
CC1(C)CC(NCc2ccccc2)=CC(=S)N1	.	.	.	-	.	.	.
O=C(O)C1CSC(CCc2ccccc2)N1 (stereo not given)	-	-	-	7.8	-	-	-
Cc1ccc(CNC(=O)c2cc(=O)c3cc(C)ccc3o2)cc1	-	-	-	-	-	-	.
CC(=O)N1C(=O)C2(NCC(C)N2)c2ccccc21 (stereo not given)	.	-	.	-	.	.	.
COC(=O)C1=C(C)N(Cc2ccc(Cl)cc2)C(=S)NC1c1ccc(Br)cc1 (stereo not given)	.	-	.	.	.	.	.
COC(=O)[C@]12CCCCC=C1N(CCc1ccc(OC)c(OC)c1)C(=O)[C@H](CC(=O)NCc1cccs1)C2	.	-	.	.	.	.	.
COc1ccccc1C1/C(=C(/O)c2ccccc2)C(=O)C(=O)N1CCO (stereo not given)	-	-	-	-	-	-	.
Cc1ccccc1N1CCN(C2CCCN(C(=O)CCC(=O)N(C)C)C2)CC1 (stereo not given)	-	-	-	-	-	-	.
Cc1cc[n+](-c2[nH]c(=O)sc2/C=N/NC([S-])=Nc2ccccc2)cc1	-	-	-	-	-	-	.
Cc1nn(C)c(Sc2ccccc2N)c1[N+](=O)[O-]	-	-	-	8.0	-	-	-
Fc1ccccc1/C=N/n1c(COc2ccccc2)n[nH]c1=S	-	-	-	9.9	-	-	-
COc1ccc(S(=O)(=O)NC(CC(=O)NCCc2ccc(OC)c(OC)c2)C(C)C)cc1 (stereo not given)	-	-	-	13	-	-	-
